Compounds with a hit are over-represented: about 9.6% of the library has one in this group of screens.
INS promoter inh – inhibitors of insulin promoter-driven GFP, primary screen, imaging, TRM-6 cells (human fetal islet line), eGFP reporter, cell count; reporter expression induced with tamoxifen; inhibition, % at 2 µM; 0.9% of 130,000 active;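 active means inhibition above the mean plus 3 SD, with well images judged a real hit on visual review, cut at about 60% in these data, passing the limit was not always enough; inconclusive means inhibition over the cutoff but images rejected on review; inactive means inhibition not above the cutoff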
Insulin prom up – insulin promoter activators in MIN6 cells, imaging, high-content screening, mouse beta cells; 0.3% of 190,000 active; MIN6 insulin promoter-GFP reporter; active compounds read high; AID 1625, 2009; z-score at 5 µM;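 active means z-score above 3 at 5 µM with at least 500 cells counted in the well; inconclusive means wells under 500 cells, flagged as cytotoxic or low count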
bCat KO growth – primary screen for growth suppressors in beta-catenin knockout HCT116 cells (colon tumor, human); HCT116 beta-catenin knockout viability, CellTiter-Glo, 60 h; active compounds read low; AID 818, 2007; 1.5% of 140,000 active; viability, % at 10 µM;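 active means viability at or under a set limit, the compound median less 4 SD, cut at about 6% in these data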;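 further: 0% = Hyamine 1622 control at 20 µM and 100% = untreated cell control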
Autophagy HCS – autophagy modulators in MEF cells, primary screen, imaging, high-content, MEF GFP-LC3; MEF GFP-LC3 puncta imaging; test concentration mostly 10 µM; calls only at 10 µM (by protocol); 0.98% of 190,000 active; AID 463193, 2010;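 active means percentage of spot-positive cells more than 3 SD above its plate mean, without a fluorescence outlier flag or 80% toxicity; inconclusive means no clear call, values can overlap the other calls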;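 further: spot-positive cell cutoff set from DMSO-treated cells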
HCT116 PTEN-null – growth suppression of PTEN-null HCT116, primary screen, cell-based, CellTiter-Glo. 1.2% of 140,000 active. AID 827, 2007. HCT116 PTEN-null viability, 60 h; active compounds read low. viability, % at 10 µM;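 active means viability at or below a set limit, 4 SD under the median of all tested compounds, cut at about 3.7% in these data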;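 further: PTEN knockout HCT116 line with beta catenin targeted HCT116 as companion control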
L major viab – Leishmania major promastigote growth inhibition, primary screen | AID 1063, 2008 | Leishmania major promastigotes, resazurin fluorescence viability | inhibition, % at 10 µM | 9% of 200,000 active; in the data active means inhibition above about 50%;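 further: promastigotes grown with compound for 44 hours at 28 °C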
Starred values were filed as active, the others as inactive; i = inactive; u = inconclusive; x = no result given; + = active, no number.

SMILES	INS promoter inh	Insulin prom up	bCat KO growth	Autophagy HCS	HCT116 PTEN-null	L major viab
COC(=O)c1ccc(CSc2nnc(-c3ccc4c(c3)OCO4)n2-c2ccccc2)o1	-33	0.34	91	i	96	4
O=C(CN1CCCC1)Nc1c2c(nc3ccccc13)N(Cc1ccccc1)CC2	32	0.2	83	i	76	51*
CCc1ccccc1NC(=O)NC1CC2CCC(C1)N2Cc1ccco1 (centres undefined)	x	-0.06	x	i	x	10
O=C(NCc1cccs1)c1cc2c(s1)-c1ccccc1OC2	x	-1.8	48	x	51	-7
O=C1CCCN1Cc1ncnn1-c1ccccc1	-24	-0.14	89	i	98	-4
COC(=O)c1c(-c2ccc(C)cc2)csc1NC(=S)NC(=O)c1cc(OC)cc(OC)c1	x	0.82	97	i	89	3
O=C(CCN(CCO)Cc1ccccc1)Nc1ccc(Br)cc1	x	-1.2	77	i	82	19
COc1ccc(NS(=O)(=O)c2ccc(NC(=O)c3ccc(CN4CCOCC4)cc3)cc2)cc1	13	-0.32	x	i	x	13
O=C(NC(NC(=S)Nc1ccccc1)C(Cl)(Cl)Cl)c1cccc(Cl)c1 (centres undefined)	x	-0.73	2.6*	i	2.0*	75*
CCN1CCN(CCOc2cccc(Cl)c2Cl)CC1	x	-1.6	x	i	x	86*
COc1ccccc1Nc1nc2ccccc2[nH]1	-22	-0.41	74	i	67	17
COCc1nnc(SCC(=O)NCc2ccccc2)n1-c1ccccc1	2	-0.35	94	i	98	-7
Cc1ccnn1CC(=O)N/N=C/c1cccs1	31	0.07	99	i	102	34
CCOc1ccc(CNC(=O)CCn2c(=O)oc3ccccc32)cc1	-6	3.4*	90	i	104	-6
Cc1cc(OCCOCCNC(C)C)cc(C)c1Cl	x	x	5.6*	i	17	98*
Cc1ccc(C)c(NC(=S)Nc2ccc(S(=O)(=O)Nc3ncccn3)cc2)c1	0	x	85	+	95	-4
CCCS(=O)(=O)N1CCN(Cc2ccc(OCc3ccccc3)c(OC)c2)CC1	50	x	x	i	x	91*
O=C(Nc1nc(-c2nc3ccccc3s2)cs1)C1CC1	14	1.1	91	i	87	-1
CCOC(=O)C1(CCCc2ccccc2)CCN(C2CCSCC2)CC1	24	-1.9	x	i	x	85*
Cc1[nH]nc2ncc(C(=O)c3ccccc3O)cc12	80*	0.86	84	i	79	-11
Clc1ccc(OCCCCN2CCc3ccccc3C2)cc1	x	-0.79	x	i	x	85*
CC(C)C(NC(=O)c1cccnc1)C(=O)O (centres undefined)	x	x	x	i	x	-8
C(=N\c1nc2ccccc2n1CCN1CCCCC1)/c1cccs1	34	x	80	i	78	53*
O=C(NCCC1=CCCCC1)C(=O)NCC(c1ccco1)N1CCN(c2ccccc2)CC1 (centres undefined)	-21	0.07	72	i	70	88*
CC1(C)Cc2cccc(OCC(=O)N3CCN(S(=O)(=O)c4ccc(F)cc4)CC3)c2O1	-29	-0.49	90	i	90	10
SMILES	INS promoter inh	Insulin prom up	bCat KO growth	Autophagy HCS	HCT116 PTEN-null	L major viab
O=C(/C=C/c1ccc(Cl)cc1)NCc1cccs1	3	-0.99	101	i	97	53*
CC1(C)Oc2ccc3ccc(=O)oc3c2C(N2CCCCC2)C1O (centres undefined)	-15	1.4	107	i	99	-1
COc1ccc(N=c2oc3ccccc3cc2C(=O)Nc2ccccn2)cc1OC	29	0.03	x	+	x	-3
COc1ccc(-c2nn(C)c(=O)c3ccccc23)cc1NC(=O)Cn1nc(C)c2ccccc2c1=O	44	-1.7	65	i	84	100*
Cc1ccc(NC(=S)Nc2ccc(S(=O)(=O)Nc3ncccn3)cc2)c(C)c1	x	-0.41	x	x	x	x
COC(=O)c1ccc(CN2CCN(CCC(C)C)C(CCO)C2)cc1 (centres undefined)	17	x	x	i	x	62*
N#Cc1c(NC(=S)NC(=O)c2ccccc2)sc2c1CCN(CCc1ccccc1)C2	-270	x	93	+	86	27
CN1CCN(c2ccccc2NC(=O)c2cc3ccccc3o2)CC1	-89	x	73	i	81	68*
Cc1ccc(CNC(=O)COC(=O)Cn2nc(C)c([N+](=O)[O-])c2C)cc1	6	0.46	x	i	x	-2

High-throughput results from PubChem.
